# Source: PubChem BioAssay (EPA / NIEHS)
# Records with an inconclusive call do not appear. Active and inactive are the calls of the source. Rule for the calls: active = hit-call score of the fitted dose curve at least 0.9, where 1 is the maximum; inconclusive = response in the unintended direction; inactive = score below 0.9.
# Tests used:
# [1] = target: human Elastase, ELANE (gene 1991) (UniProt P08246); assay: NVS_ENZ_hElastase: NovaScreen (NVS) Enzymatic Assay for human Elastase (AID 2283153)
# In short: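 Cell-free elastase from human neutrophils, 1.5 h after dosing, activity read by absorbance. Primary screen in duplicate at 25 uM; hits (e.g., 30% inhibition) rerun in singleton concentration-response up to 50 uM, fitted versus DMSO.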
# [2] = target: human Ephrin type-A Receptor 2 (EphA2), EPHA2 (gene 1969) (UniProt P29317); assay: NVS_ENZ_hEphA2: NovaScreen (NVS) Enzymatic Assay for human Ephrin type-A Receptor 2 (EphA2) (AID 2283155)
# In short: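 Cell-free recombinant EphA2 kinase with specific substrate, 1 h, fluorescence with electrophoretic mobility-shift separation of substrate and product. Primary screen at 25 uM in duplicate; hits retested in singleton concentration-response up to 50 uM, referenced to DMSO.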
# [3] = target: human IkappaB Kinase alpha (IKKa), CHUK (gene 1147) (UniProt O15111); assay: NVS_ENZ_hIKKa: NovaScreen (NVS) Enzymatic Assay for human IkappaB Kinase alpha (IKKa) (AID 2283167)
# In short: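 Cell-free recombinant human IKKa with fluorescent substrate, product separated by electrophoretic mobility shift; read 1 hour after dosing. Primary screen duplicate at 25 uM, actives then concentration-response up to 50 uM; loss of signal relative to DMSO.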
# [4] = target: human Insulin Receptor (InsR), INSR (gene 3643) (UniProt P06213); assay: NVS_ENZ_hInsR: NovaScreen (NVS) Enzymatic Assay for human Insulin Receptor (InsR) (AID 2283168)
# In short: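 Fluorescent substrate phosphorylation by recombinant kinase, product resolved by electrophoretic mobility shift, read 1 h after dosing. Screened in duplicate at 25 uM; hits (e.g., 30% inhibition) run in concentration-response to 50 uM; DMSO as baseline.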
# [5] = target: human FYN Proto-Oncogene, Src family Tyrosine Kinase (Fyn), FYN (gene 2534) (UniProt P06241); assay: NVS_ENZ_hFyn: NovaScreen (NVS) Enzymatic Assay for human FYN Proto-Oncogene, Src family Tyrosine Kinase (Fyn) (AID 2283161)
# In short: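 Recombinant enzyme with fluorescent substrate, product separated by electrophoretic mobility shift; read 1 h after dosing. Duplicate 25 uM single-point screen, actives retested in concentration series; loss of signal vs DMSO.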
# [6] = target: Histone deacetylase 3 (Homo sapiens) (UniProt O15379); assay: NVS_ENZ_hHDAC3: NovaScreen (NVS) Enzymatic Assay for human Histone Deacetylase 3 (HDAC3) (AID 2283163)
# In short: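 Recombinant human HDAC3 with fluorescent substrate, 1 h after dosing; product separated from substrate by electrophoretic mobility shift and read by fluorescence. Primary screen at 25 uM in duplicate; actives (e.g. ≥30% inhibition) retested in concentration-response up to 50 uM.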
# [7] = target: human LYN Proto-Oncogene, Src family Tyrosine Kinase (LynA), LYN (gene 4067) (UniProt P07948); assay: NVS_ENZ_hLynA: NovaScreen (NVS) Enzymatic Assay for human LYN Proto-Oncogene, Src family Tyrosine Kinase (LynA) (AID 2283173)
# In short: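 Recombinant kinase with fluorescent substrate; product separated from substrate by electrophoretic mobility shift and read 1 h after dosing. Duplicate screen at 25 uM, then concentration-response up to 50 uM; activity scored as signal loss against DMSO.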
# [8] = target: human c-Jun N-terminal Kinases (JNK2), MAPK9 (gene 5601) (UniProt P45984); assay: NVS_ENZ_hJNK2: NovaScreen (NVS) Enzymatic Assay for human c-Jun N-terminal Kinases (JNK2) (AID 2283171)
# In short: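 Cell-free recombinant human JNK2 activity assay; fluorescent substrate and product separated by electrophoretic mobility shift, read 1 h after dosing. Primary duplicate screen at 25 uM; actives run in concentration-response up to 50 uM, relative to DMSO.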
# [9] = target: human Matrix Metalloproteinase-1 (MMP1), MMP1 (gene 4312) (UniProt P03956); assay: NVS_ENZ_hMMP1: NovaScreen (NVS) Enzymatic Assay for human Matrix Metalloproteinase-1 (MMP1) (AID 2283181)
# In short: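 Human MMP1 enzyme activity measured by fluorescence 1 h after dosing, cell-free, with a specific substrate. Screened in duplicate at 25 uM; hits (e.g. 30% inhibition) run in concentration-response up to 50 uM; loss of signal versus DMSO.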
# [10] = target: Mitogen-activated protein kinase 3 (Homo sapiens) (UniProt P27361); assay: NVS_ENZ_hMAPK3: NovaScreen (NVS) Enzymatic Assay for human Mitogen-Activated Protein Kinase 3 (MAPK 3) (AID 2283177)
# In short: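 Cell-free enzymatic assay with recombinant protein and specific substrate; fluorescence and electrophoretic mobility shift read-out 1 h after dosing. Primary screen duplicate at 25 uM; actives then run in concentration-response up to 50 uM, loss of signal versus DMSO.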
# [11] = target: human MET Proto-Oncogene, Receptor Tyrosine Kinase (MET), MET (gene 4233) (UniProt P08581); assay: NVS_ENZ_hMet: NovaScreen (NVS) Enzymatic Assay for human MET Proto-Oncogene, Receptor Tyrosine Kinase (MET) (AID 2283180)
# In short: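 Cell-free MET kinase assay using recombinant protein and fluorescent substrate, with mobility-shift separation; read 1 h after dosing. Primary duplicate at 25 uM; actives in singleton concentration-response to 50 uM maximum. Signal loss versus DMSO.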
# [12] = target: Collagenase 3 (Homo sapiens) (UniProt P45452); assay: NVS_ENZ_hMMP13: NovaScreen (NVS) Enzymatic Assay for human Matrix Metalloproteinase-13 (MMP13) (AID 2283182)
# In short: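 Recombinant MMP13 cleaving fluorescent substrate, cell-free, measured 1 h after dosing. Primary duplicate screen at 25 uM; actives tested in concentration-response up to 50 uM; loss of signal relative to DMSO.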
# Mitogen-activated protein kinase 3 (Homo sapiens), sequence (P27361 whole entry, looked up): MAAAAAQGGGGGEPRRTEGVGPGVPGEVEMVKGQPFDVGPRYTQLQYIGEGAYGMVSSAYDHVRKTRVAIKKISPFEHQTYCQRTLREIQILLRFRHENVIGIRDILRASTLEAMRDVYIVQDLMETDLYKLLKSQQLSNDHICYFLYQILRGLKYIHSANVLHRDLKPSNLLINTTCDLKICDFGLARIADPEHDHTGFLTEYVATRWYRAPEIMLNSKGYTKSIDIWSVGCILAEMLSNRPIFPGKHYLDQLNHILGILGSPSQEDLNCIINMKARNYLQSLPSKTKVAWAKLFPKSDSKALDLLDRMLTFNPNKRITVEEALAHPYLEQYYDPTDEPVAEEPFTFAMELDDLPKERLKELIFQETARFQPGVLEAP
# human Ephrin type-A Receptor 2 (EphA2), EPHA2 (gene 1969), sequence (P29317 whole entry, looked up): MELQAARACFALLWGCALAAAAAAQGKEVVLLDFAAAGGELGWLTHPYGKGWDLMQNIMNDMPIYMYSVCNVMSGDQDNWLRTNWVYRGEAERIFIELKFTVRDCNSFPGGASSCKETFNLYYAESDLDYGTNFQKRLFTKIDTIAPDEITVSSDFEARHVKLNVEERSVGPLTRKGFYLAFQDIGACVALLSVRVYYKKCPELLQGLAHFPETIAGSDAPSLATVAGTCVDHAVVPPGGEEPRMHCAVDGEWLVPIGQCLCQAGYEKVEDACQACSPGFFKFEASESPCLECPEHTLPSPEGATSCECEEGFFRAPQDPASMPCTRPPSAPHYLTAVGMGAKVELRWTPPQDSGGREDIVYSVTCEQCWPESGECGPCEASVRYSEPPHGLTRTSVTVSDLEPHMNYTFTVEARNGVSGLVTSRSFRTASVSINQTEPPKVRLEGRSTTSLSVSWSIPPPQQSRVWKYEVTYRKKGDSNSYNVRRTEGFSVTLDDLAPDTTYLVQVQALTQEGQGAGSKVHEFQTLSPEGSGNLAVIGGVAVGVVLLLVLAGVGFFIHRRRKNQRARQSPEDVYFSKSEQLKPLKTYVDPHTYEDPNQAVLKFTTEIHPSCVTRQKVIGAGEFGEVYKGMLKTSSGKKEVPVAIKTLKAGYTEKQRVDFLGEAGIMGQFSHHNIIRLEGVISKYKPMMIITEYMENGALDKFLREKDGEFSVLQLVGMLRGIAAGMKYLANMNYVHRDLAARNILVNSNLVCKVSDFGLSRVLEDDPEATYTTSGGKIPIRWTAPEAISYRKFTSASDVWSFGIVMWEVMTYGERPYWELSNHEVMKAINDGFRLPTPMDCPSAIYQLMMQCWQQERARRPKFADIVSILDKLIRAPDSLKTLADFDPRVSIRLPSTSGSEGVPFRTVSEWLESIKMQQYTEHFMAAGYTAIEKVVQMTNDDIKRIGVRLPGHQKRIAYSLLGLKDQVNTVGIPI
# human c-Jun N-terminal Kinases (JNK2), MAPK9 (gene 5601), sequence (P45984 whole entry, looked up): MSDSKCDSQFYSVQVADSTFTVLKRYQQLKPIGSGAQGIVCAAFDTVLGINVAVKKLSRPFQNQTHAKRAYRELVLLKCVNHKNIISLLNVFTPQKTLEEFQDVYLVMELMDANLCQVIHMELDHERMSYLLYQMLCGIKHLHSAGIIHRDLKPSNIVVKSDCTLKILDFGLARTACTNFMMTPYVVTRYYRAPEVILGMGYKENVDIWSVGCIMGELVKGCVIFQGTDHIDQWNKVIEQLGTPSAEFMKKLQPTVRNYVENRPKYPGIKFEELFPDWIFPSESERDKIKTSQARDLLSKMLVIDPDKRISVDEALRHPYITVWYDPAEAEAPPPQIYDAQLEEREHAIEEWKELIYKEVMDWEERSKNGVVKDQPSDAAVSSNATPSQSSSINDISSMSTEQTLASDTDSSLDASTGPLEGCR
# human Elastase, ELANE (gene 1991), sequence (P08246 whole entry, looked up): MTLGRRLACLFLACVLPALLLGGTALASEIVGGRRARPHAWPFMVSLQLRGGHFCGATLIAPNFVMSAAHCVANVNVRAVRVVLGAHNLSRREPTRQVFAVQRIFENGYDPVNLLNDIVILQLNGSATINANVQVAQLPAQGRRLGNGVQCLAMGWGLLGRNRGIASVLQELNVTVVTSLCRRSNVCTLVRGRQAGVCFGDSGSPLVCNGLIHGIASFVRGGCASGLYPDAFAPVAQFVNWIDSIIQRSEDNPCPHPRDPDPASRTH
# human IkappaB Kinase alpha (IKKa), CHUK (gene 1147), sequence (O15111 whole entry, looked up): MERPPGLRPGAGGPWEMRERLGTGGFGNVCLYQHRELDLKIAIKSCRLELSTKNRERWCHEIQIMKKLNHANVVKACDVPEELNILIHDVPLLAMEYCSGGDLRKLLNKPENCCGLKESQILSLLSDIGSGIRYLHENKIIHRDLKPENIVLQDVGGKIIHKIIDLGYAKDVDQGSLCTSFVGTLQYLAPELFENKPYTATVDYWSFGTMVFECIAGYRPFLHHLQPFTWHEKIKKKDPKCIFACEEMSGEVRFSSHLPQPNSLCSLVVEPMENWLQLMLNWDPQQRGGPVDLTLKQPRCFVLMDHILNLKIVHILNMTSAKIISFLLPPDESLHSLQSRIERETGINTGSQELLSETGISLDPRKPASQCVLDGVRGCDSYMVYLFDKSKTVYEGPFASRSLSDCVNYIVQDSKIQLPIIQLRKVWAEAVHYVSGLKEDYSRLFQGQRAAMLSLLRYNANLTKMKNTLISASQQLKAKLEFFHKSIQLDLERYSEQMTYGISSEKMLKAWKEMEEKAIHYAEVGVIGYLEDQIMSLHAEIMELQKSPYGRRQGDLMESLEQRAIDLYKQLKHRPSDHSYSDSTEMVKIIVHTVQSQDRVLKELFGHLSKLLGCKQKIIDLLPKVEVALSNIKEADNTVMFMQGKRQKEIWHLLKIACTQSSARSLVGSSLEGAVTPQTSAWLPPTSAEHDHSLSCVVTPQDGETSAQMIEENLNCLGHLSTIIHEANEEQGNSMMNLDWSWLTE
# human Matrix Metalloproteinase-1 (MMP1), MMP1 (gene 4312), sequence (P03956 whole entry, looked up): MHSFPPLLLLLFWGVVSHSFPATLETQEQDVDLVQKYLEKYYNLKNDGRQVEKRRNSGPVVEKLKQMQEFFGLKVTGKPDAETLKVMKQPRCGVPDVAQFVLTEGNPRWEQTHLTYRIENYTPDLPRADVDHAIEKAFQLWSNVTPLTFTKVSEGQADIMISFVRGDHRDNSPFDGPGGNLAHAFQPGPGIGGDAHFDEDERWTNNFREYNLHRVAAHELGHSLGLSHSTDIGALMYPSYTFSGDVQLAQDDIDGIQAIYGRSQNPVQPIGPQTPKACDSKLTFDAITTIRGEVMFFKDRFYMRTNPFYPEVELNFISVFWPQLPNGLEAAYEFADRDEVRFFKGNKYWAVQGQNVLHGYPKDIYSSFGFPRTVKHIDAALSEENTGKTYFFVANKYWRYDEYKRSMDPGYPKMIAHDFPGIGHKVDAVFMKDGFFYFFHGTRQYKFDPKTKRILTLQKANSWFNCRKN
# Histone deacetylase 3 (Homo sapiens), sequence (O15379 whole entry, looked up): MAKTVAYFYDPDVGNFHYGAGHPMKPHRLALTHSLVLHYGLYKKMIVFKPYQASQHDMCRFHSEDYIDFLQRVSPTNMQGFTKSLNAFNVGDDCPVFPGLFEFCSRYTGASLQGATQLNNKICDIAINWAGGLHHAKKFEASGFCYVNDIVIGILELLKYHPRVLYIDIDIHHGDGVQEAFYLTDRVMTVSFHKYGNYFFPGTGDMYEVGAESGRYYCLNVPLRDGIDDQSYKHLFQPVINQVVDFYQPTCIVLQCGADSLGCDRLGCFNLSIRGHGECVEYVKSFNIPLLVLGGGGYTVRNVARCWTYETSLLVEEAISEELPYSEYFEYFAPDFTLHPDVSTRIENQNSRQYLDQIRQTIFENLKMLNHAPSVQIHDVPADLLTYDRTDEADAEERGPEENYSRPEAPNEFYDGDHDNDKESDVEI
# human LYN Proto-Oncogene, Src family Tyrosine Kinase (LynA), LYN (gene 4067), sequence (P07948 whole entry, looked up): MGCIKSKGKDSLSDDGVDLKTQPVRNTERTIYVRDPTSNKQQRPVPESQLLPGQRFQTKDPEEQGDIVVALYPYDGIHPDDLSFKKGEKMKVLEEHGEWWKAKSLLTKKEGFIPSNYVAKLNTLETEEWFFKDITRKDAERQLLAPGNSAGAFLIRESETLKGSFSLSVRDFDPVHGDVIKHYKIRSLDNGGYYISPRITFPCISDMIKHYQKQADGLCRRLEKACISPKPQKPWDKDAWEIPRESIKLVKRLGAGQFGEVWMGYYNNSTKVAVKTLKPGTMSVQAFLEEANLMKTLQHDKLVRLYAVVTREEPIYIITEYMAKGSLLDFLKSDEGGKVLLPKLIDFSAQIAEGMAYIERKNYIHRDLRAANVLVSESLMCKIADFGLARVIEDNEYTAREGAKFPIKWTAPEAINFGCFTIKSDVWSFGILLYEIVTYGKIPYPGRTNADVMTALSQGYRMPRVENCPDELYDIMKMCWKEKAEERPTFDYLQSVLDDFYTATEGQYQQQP
# human FYN Proto-Oncogene, Src family Tyrosine Kinase (Fyn), FYN (gene 2534), sequence (P06241 whole entry, looked up): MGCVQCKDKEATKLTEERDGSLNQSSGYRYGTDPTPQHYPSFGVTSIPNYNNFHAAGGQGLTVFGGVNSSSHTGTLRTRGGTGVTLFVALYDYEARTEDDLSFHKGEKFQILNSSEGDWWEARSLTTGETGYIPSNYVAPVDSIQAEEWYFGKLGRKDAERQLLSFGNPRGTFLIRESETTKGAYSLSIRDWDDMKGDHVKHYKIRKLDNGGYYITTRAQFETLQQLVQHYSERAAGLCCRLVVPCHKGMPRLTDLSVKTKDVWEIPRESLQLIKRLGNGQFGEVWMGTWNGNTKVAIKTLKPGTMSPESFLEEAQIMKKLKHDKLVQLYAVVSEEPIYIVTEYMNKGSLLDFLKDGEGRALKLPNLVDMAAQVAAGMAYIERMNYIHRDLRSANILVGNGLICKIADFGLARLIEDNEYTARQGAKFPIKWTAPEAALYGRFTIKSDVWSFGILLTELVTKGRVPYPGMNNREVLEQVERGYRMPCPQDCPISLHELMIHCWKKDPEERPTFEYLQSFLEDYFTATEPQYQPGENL
structure (smiles),measurement,setting,value
c1ccc(OP(Oc2ccccc2)Oc2ccccc2)cc1,AC50,[1],37 µM (active)
c1ccc2c(c1)Nc1ccccc1S2,outcome,[1],inactive
Cc1ccc([N+](=O)[O-])cc1C,outcome,[2],inactive
O=P(Oc1ccccc1)(Oc1ccccc1)Oc1ccccc1,outcome,[2],inactive
same,outcome,[3],inactive
same,outcome,[4],inactive
CCCCc1ccccc1,outcome,[5],inactive
CCOS(=O)(=O)OCC,outcome,[6],inactive
Cc1cccc(N)c1,outcome,[3],inactive
same,outcome,[7],inactive
Cc1ccc(O)cc1C,outcome,[8],inactive
same,AC50,[9],4.79 µM (active)
CC(C)(C)OOC(C)(C)C,outcome,[8],inactive
same,outcome,[10],inactive
same,outcome,[11],inactive
Nc1cc2c3c(c1)C(c1ccccc1)=N[C@@H](NC(=O)c1cccnc1)C(=O)N3CC2,outcome,[10],inactive
CCCN(CCC)c1c([N+](=O)[O-])cc(C(C)C)cc1[N+](=O)[O-],AC50,[9],8.62 µM (active)
CC(Cc1ccc(OCC(=O)O)cc1)NCC(O)c1csc(C(F)(F)F)n1 (centres undefined),outcome,[12],inactive
CCN(CC)c1ccccc1,outcome,[12],inactive
